These results are taken from PubChem BioAssay AID624305 (National Center for Advancing Translational Sciences (NCATS), 2012).

Structures are written as SMILES. Records with an inconclusive call do not appear. Unmarked numbers belong to inactive results. Activity calls are given as the source filed them. The call rests on the fitted dose curve; in most records, active means well fitted activation curve with a large enough effect; inconclusive means small, poorly fitted or top-dose-only effect; inactive means no such curve, though single readings can be large or run the other way.
Potency means the concentration at half of the fitted maximal effect.

A short description of this test: qHTS assay for re-activators of p53 using a Luc reporter: Hit Validation. Further: nearly all actives have a fitted effect of over 75% in size. On activation: 0% is about no effect. The conditions noted are these: p53-responsive luciferase reporter cells, luminescence, H1299 line expressing heat-sensitive Ala138Val p53; series mostly up to 46.1 µM; activation: at the top concentration. In outline:
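H1299 (p53-null) cells stably carrying p53-A138V and a BP100-luciferase reporter, 1000 cells/well, treated 24 h at 37 deg C. Compounds at several concentrations, 1:5 dilution; nocodazole control; luminescence read after 10 min with detection reagent.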
(qHTS replaces the single test concentration by a dilution series.)
On to `COC(=O)Cc1n[nH]c(=S)[nH]c1=O`, for which the “activation” value was -15.1%.

For `O=C(CCc1nc(-c2ccccc2F)no1)NC1CCCCCC1`, the “activation” value is -13.5%.

Regarding `O=C(Nc1nc2c(s1)CCCC2)C1COc2ccccc2O1` (stereo not drawn), the Potency is 0.231 µM (active).

In the case of `CCCCc1ccc(NC(=S)Nc2ccc(Nc3ccc(OC)cc3)cc2)cc1`, the “activation” value was -6.25%.

For the compound `Cc1ccc2nc(-c3ccc(NC(=O)CN4C(=O)c5ccccc5C4=O)cc3)sc2c1`, the Potency was 5.17 µM (active).

Turning to `O=c1[nH]c(N/N=C/c2ccc(O)cc2)nc2ccccc12`, the Potency was 4.61 µM (active).

On to `C=CCOc1c(Br)cc(CNCCCN2CCOCC2)cc1OC`, for which the “activation” value is -24%.

For `COc1ccccc1NC(CC(=O)c1ccccc1)C(=O)OCC(=O)c1ccc(F)cc1` (stereo not drawn), the Potency was 0.231 µM (active).

As to `CC(C)(C)c1nnc(SCC(=O)c2ccccc2)n(N)c1=O`, the “activation” value was 19.3%.

Take `Cc1ccn2c(c1)nc(=S)n2C(=O)c1ccccc1`: the Potency was 0.731 µM (active).

Consider `O=C(/C(=N/N=C/c1ccc(O)c(O)c1)c1ccccc1)c1ccccc1`, for which the “activation” value is -3.12%.

As for `CN(CC(=O)Nc1ccc(Cl)c(Cl)c1)C(=O)C1CCCC1`, the “activation” value is -22.4%.

For the compound `O=C(NN=C1CCCCCC1)c1cccs1`, the activation is 12.5% [at 9.22 µM].

Consider `O=C(Nc1nc(-c2cccs2)cs1)c1ccc([N+](=O)[O-])o1`, for which the Potency was 20.6 µM (active).

Regarding `Cc1cc(C(F)(F)F)c(C#N)c(SCC(=O)Nc2nc3ccccc3s2)n1`, the Potency was 1.46 µM (active).

Turning to `COc1ccc(-c2coc3cc(O[C@@H]4O[C@H](CO)[C@@H](O)[C@H](O)[C@H]4O)ccc3c2=O)cc1`, the Potency was 2.91 µM (active).

Take `CC(C)(C)c1ccc(NC(=O)COC(=O)c2ccc(NS(=O)(=O)c3ccc(F)c(F)c3)cc2)cc1`: the “activation” value is -88%.

`Nc1nonc1-n1nnc(C(=O)N/N=C/c2ccc(Br)cc2)c1CSC1=NCCS1`: the Potency is 3.66 µM (active).

As for `COC(=O)C1=C(C(=O)c2ccccc2)C(c2ccc(OC)c(OC)c2)Nc2nnnn21` (stereo not drawn), the “activation” value was 7.81%.

As to `Cc1ccc(C(=O)CN2C(=O)NC3(CCCCC3C)C2=O)s1` (stereo not drawn), the “activation” value was -5.21%.

In the case of `N#C/C(=C/c1ccccc1[N+](=O)[O-])c1nc(C2CC2)cs1`, the Potency is 5.8 µM (active).

As to `COc1cc(OC)cc(C(=O)NNC(=O)c2ccccn2)c1`, the “activation” value is -2.08%.

With `COc1ccc(-c2nc(-c3ccc(NC(=O)c4ccncc4)cc3)no2)cc1OC`, the “activation” value was -19.3%.

Turning to `Oc1cccc2c(NC(=S)Nc3ccc(OC(F)F)cc3)cccc12`, the “activation” value is -2.08%.

Regarding `COc1ccc2oc(C(=O)Nc3nc(C)cs3)c(C)c2c1`, the Potency was 1.84 µM (active).

Take `Cc1ccc(C)c(OCC(O)CN2C(C)CCCC2C)c1` (stereo not drawn): the “activation” value is 24%.

As for `Cc1ccc2cc(CCNC(=O)c3ccco3)c(=O)[nH]c2c1C`, the Potency was 2.31 µM (active).

With `c1ccc(-c2cn3c(n2)SCC3)cc1`, the Potency was 9.2 µM (active).

`Cc1ccc(NC(=S)NC(=O)C2CCCC2)c(Br)c1`: the Potency was 3.66 µM (active).

For `COCC(=O)Nc1nnc(COc2ccccc2)s1`, the “activation” value was 28.6%.

With `CCCCNC(=S)N(Cc1c(C)noc1C)c1ccccc1`, the “activation” value was 4.69%.

For the compound `c1ccc2nc(-c3ccc(N4CCOCC4)cc3)ccc2c1`, the Potency was 0.164 µM (active).

In the case of `O=C(/C=C/c1ccccc1)NC1CCSC1=O` (stereo not drawn), the activation was 23.4% [at 9.22 µM].

As to `Cc1ccc(-c2nnc(SCc3ccccc3F)o2)cc1`, the Potency is 1.3 µM (active).

As for `Cc1ccc(C(=O)Nc2nnc(SCC(=O)N3CCCc4ccccc43)s2)cc1`, the “activation” value is -3.65%.

Consider `Cc1ccc(NC(=O)c2ccc(OC(=O)COc3ccc(Cl)c(C)c3)cc2)cc1`, for which the Potency was 9.2 µM (active).

As to `O=[N+]([O-])c1cc(C(F)(F)F)ccc1NCCc1c[nH]c2ccccc12`, the “activation” value was 5.73%.

As to `CS(=O)(=O)n1nc(-c2ccc(Cl)cc2)nc1SCc1ccccc1`, the Potency is 20.6 µM (active).
